ANO1 block = TMEM16A chloride channel inhibitors, primary screen, cell-based, HTS; hit rate 1.2% among 310,000; Anoctamin-1 (Mus musculus), Q8BHY3; normalized B-score (activity score, 25-100; higher = stronger inhibition) at 10 µM; HEK293 TMEM16A/YFP iodide influx fluorescence, ionomycin; AID 588511, 2011;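 active = ratio plate-corrected score three or more library SD toward inhibition, starting fluorescence score within five deviations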;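 also: score derived from kinetic fluorescence span divided by baseline fluorescence per well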
CHT inh = inhibitors of human choline transporter CHT | High affinity choline transporter 1 (Homo sapiens), Q9GZV3 | CHT-expressing cells, membrane potential dye, choline response; active compounds read low | B-score at 10 µM | hit rate 0.86% among 310,000;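 active = B-score over 3 SD under the library average, and starting fluorescence ratio not unusually high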;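 also: choline stimulus applied at its EC90 after an EC20 pre-addition; B-score computed on integrated fluorescence ratio after choline addition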
CHT allo act = CHT positive allosteric modulators, primary screen, cell-based, membrane potential dye, choline EC20; High affinity choline transporter 1 (Homo sapiens), Q9GZV3; CHT-expressing cells; active compounds read high; LV-AA mutant CHT in HEK293 cells; B-score at 10 µM; hit rate 0.49% among 310,000;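 active = initial fluorescence not abnormally high and integrated response B-score, plate-corrected, over 3 SD above library mean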
ANO1 activ = TMEM16A chloride channel activators or potentiators, primary screen, cell-based, HTS; Anoctamin-1 (Mus musculus), Q8BHY3; HEK293 TMEM16A/YFP-H148Q/I152L, iodide quench fluorescence; active compounds read low; B-score at 10 µM; hit rate 0.3% among 340,000;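 active = fluorescence-ratio B-score plate-corrected deviation score at least 3 library SD below zero, with starting fluorescence score within 5 deviations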;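 also: channel opened by trigger with iodide after compound preincubation; score built on the fluorescence ratio of max minus min over baseline; more negative score means more quench and so TMEM16A activation or potentiation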
CHT act confirm = CHT activators, confirmation, cell-based, membrane potential dye, duplicate | CHT-expressing cells, membrane potential dye fluorescence (FDSS); % of choline EC20–EC90 response window; HEK293 expressing CHT LV-AA mutant; choline added at its EC20 | activation, % at 10 µM | AID 504833, 2011 | hit rate 91% among 2,500 | shares compounds with CHT allo act;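 active = primary screen active, with duplicate mean activation above negative control mean plus 3 SD, cut at about 11% in these data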
HEK293 MP dye = membrane potential response in parental HEK293 cells, counter-screen for CHT activator project, cell-based, membrane potential dye; hit rate 62% among 2,500; ratio readout change at 10 µM, hits read low; membrane potential dye fluorescence (FDSS); measured after EC20 choline addition; AID 623908, 2012; shares compounds with CHT allo act;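 active = duplicate-averaged ratio beyond 3 SD from buffer wells, up or down, though filed actives are nearly all decreases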
Of the large screens only hits and unclear results are named; the others gave an inactive call (follow-up assays come after a bar, where shown). This is a sample that favours compounds with a hit; in the whole collection about 2.4% have one here.

Cc1nc(N(C)Cc2ccccc2)c2c(C)c(C)sc2n1	none | CHT act confirm 26.1 | HEK293 MP dye inactive
COc1ccc(NC(=O)Cn2nc(C(F)(F)F)c3c2CCCC3)c(OC)c1	none (no result: ANO1 activ)
c1ccc(-c2nnc(-c3ccccn3)nc2NC2CCCCC2)cc1	none | CHT act confirm inactive | HEK293 MP dye inactive
COc1ccc(OC)c(Nc2c3ccccc3nc3ccccc23)c1	none
CC(C)N(C(=O)COC(=O)[C@@H]1CC(O)CN1S(=O)(=O)c1ccc(C(C)(C)C)cc1)C(C)C (some centres not stated)	CHT allo act 7.1 | CHT act confirm inactive | HEK293 MP dye inactive
CCNc1c(NC(C)=O)c(=O)oc2ccccc12	none | CHT act confirm inactive | HEK293 MP dye inactive
Cc1cc(NCCN(C)C)n2nc(-c3cccs3)cc2n1	CHT allo act 10 | CHT act confirm 47 | HEK293 MP dye -89
CCN(CC)CC(O)COc1ccccc1C(=O)CCc1ccccc1 (configuration not stated)	none
Fc1ccc(COc2ccc3ccccc3c2CNc2nn[nH]n2)cc1	none
CN1CCc2c(C#N)c(N3CCCCC3)nc(N3CCOCC3)c2C1	CHT allo act 6.98 (no result: ANO1 activ) | CHT act confirm 42.8 | HEK293 MP dye -53.1
CC(=O)Nc1ccc(C(F)(F)F)cc1Cl	none
N#C/C(=C\c1c(N2CCCCC2)nc2ccccn2c1=O)C(=O)NC1CCS(=O)(=O)C1 (configuration not stated)	CHT allo act 13 | CHT act confirm inactive | HEK293 MP dye -62
COc1cccc(N2CCN(C(=O)c3ccc(CS(=O)c4ccc(C)cc4)o3)CC2)c1 (configuration not stated)	CHT allo act 8.07 | CHT act confirm 21.4 | HEK293 MP dye inactive
CCCCn1c(=N)n(CCOc2ccc(C)cc2)c2ccccc21	CHT allo act 9.71 | CHT act confirm 25.0 | HEK293 MP dye inactive
COc1ccc(NC(=S)Nc2cccc([N+](=O)[O-])c2)cc1	none
Cc1cc(C)c(NC(=O)CCN2CCN(Cc3ccccc3)CC2)c(C)c1	none
Cc1nn(-c2ccccc2)c(C)c1/C=N/n1c(-c2ccc(Cl)cc2)n[nH]c1=S	none | CHT act confirm inactive | HEK293 MP dye inactive
Cc1cccc(N2CCN(C(=O)c3ccc4c(c3)OCCO4)CC2C)c1 (configuration not stated)	none
COc1ccc(C2CC(c3ccc(OC)cc3)n3nc(NC(=O)c4ccco4)nc3N2)cc1 (configuration not stated)	none
Cn1c(=O)c(C(=O)NCC2CCCO2)c(O)c2ccccc21 (configuration not stated)	none
c1ccc(-c2ncc(CSc3nncn3-c3ccccc3)s2)cc1	none
CCN1C(=O)[C@H]2[C@@H](c3ccc(-c4ccccc4)cc3)N3CCCC[C@@]3(C(=O)OC)[C@H]2C1=O	none
CCCC[N+](CC#CCO)(CC#Cc1ccccc1)CCCC	CHT allo act 10.5 | CHT act confirm 73.8 | HEK293 MP dye inactive
Oc1ccc(-c2cn3ccccc3n2)cc1O	none | CHT act confirm 37 | HEK293 MP dye -42
Cc1ccn2cc(-c3ccc(O)c(O)c3)nc2c1	none | CHT act confirm 36 | HEK293 MP dye -40
O=C(c1ccc(Oc2ccc([N+](=O)[O-])cc2Cl)cc1)N1CCCC1	none
CCOC(=O)c1cnn(-c2ccccc2)c1NC(=O)c1ccccc1	none
CCSc1nnc(NC(=O)c2nc3nc(C)cc(C)n3n2)s1	CHT allo act 6.26 | CHT act confirm 48.3 | HEK293 MP dye -41
CCC1(CC)Cc2ccccc2C(=O)N1	none
C[n+]1cccc2c(Br)ccc([O-])c21	CHT allo act 6.4 | CHT act confirm 58 | HEK293 MP dye -48
CN(C)CCN(Cc1cc2cc3c(cc2nc1Cl)OCO3)C(=O)c1ccco1	CHT allo act 6.84 | CHT act confirm 55.2 | HEK293 MP dye -56.5
Cc1cc(C)n2nc(C(=O)Nc3nnc(C4CC4)s3)nc2n1	none
CC(=O)c1ccc(-n2cc(-c3ccc(C(C)(C)C)cc3)[n+]3c2SCCC3)cc1	CHT allo act 7.01 | CHT act confirm 24.5 | HEK293 MP dye -44.6
COc1cc(OC)c(C(=O)Nc2ccncc2)cc1OC	none
Cc1cc(C)n2nc(C(=O)Nc3cccnc3)nc2n1	CHT allo act 8.69 | CHT act confirm 47.2 | HEK293 MP dye -48
Cn1c(C(=O)NCCN2CCCCCC2)cc2c(=O)n(C)c3ccccc3c21	none | CHT act confirm 25.3 | HEK293 MP dye -27.4
COc1ccc(Nc2ccnc3ccccc23)cc1	CHT allo act 6.6 | CHT act confirm 28 | HEK293 MP dye -55
CCN(CC)CCn1c(=N)n(CC(=O)c2ccc(Br)s2)c2ccccc21	CHT allo act 6.41 | CHT act confirm 21.2 | HEK293 MP dye inactive
Cc1cc(/C=N/n2cnnc2)c(C)n1-c1ccc(OCc2ccccc2F)cc1	none
OCCNc1c2ccccc2nc2ccccc12	CHT allo act 6.3 | CHT act confirm 40 | HEK293 MP dye -47
CCN(c1ccccc1)S(=O)(=O)c1ccc2c(c1)N(C(C)=O)CCO2	none
COc1cc(/C=C2/SC(=S)N(CC3CCCO3)C2=O)ccc1O (configuration not stated)	none
CC(C)C(=O)Nc1c(-c2cccs2)c(=O)c2ccccc2n1C	none
COc1ccc(-n2cc(C(=O)c3cc(Cl)ccc3O)cc(C#N)c2=O)cc1	none
CCOC(=O)N1CCN(C(=O)c2cc3cc(F)ccc3[nH]2)CC1	none
Cc1cc(N2CC(C)OC(C)C2)nc2ccccc12 (configuration not stated)	CHT allo act 6.62 | CHT act confirm 27.7 | HEK293 MP dye -54.5
Cc1ccc2cc(C=O)c(Cl)nc2c1	none
COc1cc(C)ccc1OCc1cc(C(=O)N(Cc2nccn2C)C(C)C)no1	none
Nc1c2c(nc3ccccc13)CSCC2	CHT allo act 6.33 | CHT act confirm 53.8 | HEK293 MP dye -55
CN1CCN(C(=O)CCN2C(=O)/C(=C\c3ccccc3F)SC2=S)CC1	none
O=C1CC2(CCN(C(=O)c3c(F)cccc3Cl)CC2)Oc2ccccc21	CHT allo act 8.67 | CHT act confirm inactive | HEK293 MP dye inactive
c1ccc2c(N3CCOCC3)nc(N3CCOCC3)nc2c1	CHT allo act 11.7 | CHT act confirm 47.9 | HEK293 MP dye -85.7
CCN1CCN(c2ncnc3c2cnn3-c2ccccc2)CC1	none

From PubChem BioAssay
